Assay results from PubChem BioAssay AID651953 (The Scripps Research Institute Molecular Screening Center, 2012).
Hit rate of the full screen: of about 2,400 compounds, about 430 (18%) were called active. Rule as the data show it: active = activation above about 12%; inactive = the rest. The list is a sample of the results.

Assay: calcium activation in Ga16-expressing cells, counter-screen for TAAR1 antagonist project, cell-based, fluorescence (AID 651953);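 also: 0% = vehicle wells and 100% = saturating stimulus response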
Details: agonist counterscreen, at 3 µM, active compounds read high

SMILES | activation
CC(C)(C)OC(=O)NCCCCCNC(=O)c1nc[nH]c1C(=O)NCc1ccccc1 | 7.75% (inactive)
COc1ccc(CCNC(=O)c2ccc(CS(=O)(=O)c3ccc(Br)cc3)o2)cc1OC | 13.5% (active)
Cc1ccc(-n2c(C)cc(/C=N\NC(=O)CC(=O)NC(C)C)c2C)cc1 | 8.51% (inactive)
CSCCC(NC(=O)COc1ccccc1)C(=O)OCCOc1ccc(Br)cc1 (stereo not drawn) | 4.3% (inactive)
COc1cc(/C=C2/C(=O)ON=C2C)ccc1OCc1ccccc1F | 12.4% (active)
C=CCn1c(SCc2cccc(F)c2)nc2cc(C(=O)N3CCC(C(N)=O)CC3)ccc2c1=O | 10.2% (inactive)
COC(=O)Cc1nnn2c1[C@H](C)[C@H](c1ccccc1[N+](=O)[O-])OCC2 | -1.09% (inactive)
Cc1ccc2c(c1)N(CC(=O)NCCc1ccc(Cl)cc1)C(=O)c1cccnc1O2 | 8.82% (inactive)
O=C(COC(=O)CCCSc1nc2ccccc2[nH]1)Nc1ccc(Oc2ccccc2)cc1 | 8.31% (inactive)
CCN1CCc2c(C#N)c(NCc3ccccc3)nc(NCCO)c2C1 | 4.39% (inactive)
COc1ccc(C(=O)Oc2ccc(-c3nnco3)cc2)cc1S(=O)(=O)N1CCOCC1 | 8.48% (inactive)
COc1ccc(S(=O)(=O)N2CCCC(C(=O)Nc3ccc(NC(=O)c4ccccn4)cc3)C2)cc1 (stereo not drawn) | 9.11% (inactive)
COc1ccc(NC(=O)C2CCCN(S(=O)(=O)c3cccc4cccnc34)C2)cc1OC (stereo not drawn) | 7.3% (inactive)
O=C1c2ccccc2C(=O)N1CCC#Cc1ccc2cc(C3(O)CCCCC3)oc(=O)c2c1 | 12.9% (active)
COC(=O)[C@@]1(Sc2ccc(C)cc2)CC(=O)N(c2cccc(SC)c2)[C@@H]1c1ccccc1 | 7.65% (inactive)
COc1ccc(CCNC(=O)C(=O)NCC2OCCN2S(=O)(=O)c2ccc(OC)c(C)c2)cc1 (stereo not drawn) | 7.62% (inactive)
COc1ccc(OC)c2[nH]c(=O)c(CCNC(=O)C(=O)c3c[nH]c4ccccc34)cc12 | 9.04% (inactive)
O=C(NCCN1CCOCC1)c1ccccc1N1C(=O)[C@@H]2Cc3c([nH]c4ccccc34)C(c3cccc(Cl)c3)N2C1=O (stereo partly drawn) | 6.37% (inactive)
COC(=O)Cc1nnn2c1[C@H](C)[C@H](c1ccccc1Br)OCC2 | 9.39% (inactive)
Cc1ccccc1OCC(=O)Nc1ccc(N2CCN(C(=O)C(C)C)CC2)c(Cl)c1 | 11.8% (active)
COc1ccc(Cl)cc1NC(=O)CCS(=O)(=O)c1cc2c(cc1C)NC(=O)CO2 | 8.26% (inactive)

SMILES | activation
O=S(=O)(c1cccs1)N1CCCc2nc(-c3ccc(Br)cc3)ccc21 | 5.49% (inactive)
COC(=O)C1=C(C)N(Cc2ccc(F)cc2)C(=S)NC1c1cccc(Cl)c1 (stereo not drawn) | 2.63% (inactive)
COc1ccc(S(=O)(=O)N(CC(=O)NCc2ccco2)c2ccc(F)cc2)cc1 | 7.35% (inactive)
Cc1ccc(C)c(N2CCN(C(=O)CCCCCn3c(=S)[nH]c4ccc(N5CCOCC5)cc4c3=O)CC2)c1 | 8.79% (inactive)
COc1ccc(CC(=O)Nc2c(C(N)=O)oc3ccccc23)cc1 | 6.51% (inactive)
Oc1ccccc1N1CCN(c2ncnc3sc(-c4ccccc4)cc23)CC1 | 6.72% (inactive)
Cc1nc(N2CCN(c3ccccn3)CC2)c2c(C)c(C(=O)Nc3ccc(F)cc3)sc2n1 | 8.75% (inactive)
O=C(Nc1ccccc1-c1nnn(CC(=O)N2CCN(c3ccccc3)CC2)n1)c1cccs1 | 8.25% (inactive)
O=C(NCC1CCCO1)c1cc2c([nH]c3ccccc32)c(-c2ccc(F)cc2)n1 (stereo not drawn) | 6.43% (inactive)
O=C(NCCN1CCOCC1)c1ccc(/C=C2\Sc3ccccc3N(Cc3ccc(F)cc3)C2=O)cc1 | 9.85% (inactive)
COc1ccc2[nH]c(=O)c(CN(Cc3cccnc3)S(=O)(=O)c3ccccc3F)cc2c1 | 9.12% (inactive)
O=S1(=O)c2c(cccc2N2CCCCC2)O[C@H](COCc2ccccc2)CN1C1CC1 | 2.53% (inactive)
Oc1ccc(/C=N/Nc2nc(-c3ccccc3F)nc3ccccc23)c(O)c1 | 11.9% (active)
CCOC(=O)C1=C(NC(=S)NC(=O)c2ccccc2)c2ccccc2CC1(C)C | 11.8% (active)
CC/C(=N/Nc1ccccc1)c1cnnc(SC)n1 | -1.08% (inactive)
Cn1c(C(=O)NCCc2ccsc2)cc2c(=O)n(C)c3ccccc3c21 | 6.98% (inactive)
Cn1c2ccccc2c(=O)c2c(=O)n(Cc3ccco3)c(COc3ccccc3)nc21 | 11.7% (active)
Nc1nonc1-n1nnc(C(=O)N/N=C/c2c[nH]c3ccccc23)c1-c1ccccc1 | 6.4% (inactive)
CCOc1ccc(N2CC(C(=O)N/N=C/c3sccc3C)CC2=O)cc1 (stereo not drawn) | 1% (inactive)
CCNS(=O)(=O)c1ccc(CCC(=O)N2CCN(c3cc(Cl)ccc3C)CC2)cc1 | 11.5% (active)
CSCCC(NC(=O)COc1ccccc1)C(=O)OCC(=O)c1cc2ccccc2o1 (stereo not drawn) | 7.36% (inactive)

SMILES | activation
COc1ccc(-c2cc(C(=O)N(C)CC(=O)Nc3ccccc3Cl)c3ccccc3n2)cc1OC | 7.25% (inactive)
CCOc1cc(/C=N/NC(=O)c2cc(-c3ccccc3)nc3ccccc23)ccc1O | 7.59% (inactive)
O=C(N/N=C/c1ccc(OC(=O)c2ccccc2Cl)cc1)c1ccc(O)cc1 | 8.92% (inactive)
C/C(=N\Nc1ncc(Cl)cc1Cl)c1ccc(S(=O)(=O)NCc2ccco2)cc1 | 0.19% (inactive)
CSc1nc(-c2ccccc2)nc(C(Cl)Cl)n1 | 2.33% (inactive)
COc1cc(SC#N)ccc1N=Cc1c(C)[nH]n(-c2ccc(C)cc2)c1=O | 7.36% (inactive)
COc1ccc(C(=O)Nc2cccc(NC(=O)c3ccc(OC)cc3OC)n2)c(OC)c1 | 8.74% (inactive)
CC(=O)N1CCN(C(=O)c2cc(-c3ccc(Cl)s3)nc3ccccc23)CC1 | 11.8% (active)
NNC(=O)CNC(c1ccccc1)c1cc(Cl)ccc1NC(=O)c1ccccc1 (stereo not drawn) | 9.38% (inactive)
COc1ccc(C(=O)Nc2ccccc2C(=O)N/N=C/c2ccc(O)c(OC)c2)cc1 | 7.09% (inactive)
Cc1cc(C(C)(C)C)oc1C(=O)N(CC(=O)NC1CCCC1)Cc1ccc(Cl)cc1 | 13.9% (active)
CCC(=O)Oc1cccc(C(=O)Nc2ccc(-c3nnc(-c4ccco4)o3)cc2)c1 | 4.99% (inactive)
C=CCc1cc(S(=O)(=O)c2ccc(O)c(CC=C)c2)ccc1O | 3.77% (inactive)
CSC(=S)N/N=C/c1c[nH]c2ccccc12 | 6.16% (inactive)
Cc1cccc(NC(=O)c2nc[nH]c2C(=O)NCC(=O)OCc2ccccc2)c1 | 4.58% (inactive)
Clc1ccc(Nc2ncnc3c2nnn3Cc2ccccc2)cc1 | 3.96% (inactive)
CC(=O)OCCN(CCCn1c(-c2ccncc2)nc2ccccc21)c1nc(-c2ccc(C)cc2)cs1 | 12.8% (active)
O=C(NCCN1C(=O)S/C(=C\c2cccnc2)C1=O)c1ccc(S(=O)(=O)N2CCCC2)cc1 | 2.99% (inactive)
CN(c1ccccc1)S(=O)(=O)c1cc(C(=O)Nc2nc3ccccc3[nH]2)ccc1Cl | 8.92% (inactive)
COc1ccc(-c2cc(C(=O)Nc3ccccc3O)c3ccccc3n2)cc1 | 10.9% (inactive)
C[C@H](O)[C@@H]1C(=O)N2CCc3c([nH]c4c(-c5ccc6c(c5)OCO6)cccc34)[C@@H]2C[C@@H]1N(C)C(=O)c1ccco1 | 5.11% (inactive)
